Assay [1] can be described thus: NCI Yeast Anticancer Drug Screen. Data for the rad50 strain (AID 155).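 Note: 0% = growth of vehicle-only cultures of the same strain.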 Conditions: S. cerevisiae rad50 strain growth inhibition; at 50.0 µM; hits give high values. In outline:
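Relative growth inhibition (compound vs vehicle) was measured in yeast with a defined repair-gene alteration.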

The nature of assay [2]: NCI Yeast Anticancer Drug Screen. Data for the mec2-1 strain (AID 157). The settings on record: S. cerevisiae mec2-1 strain, at 50.0 µM, hits give high values. In outline: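 Growth inhibition is read against vehicle-treated controls after compound exposure of the mec2-1 yeast strain, which is defective in DNA damage repair or cell cycle control.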
Assay [3] in a line: NCI Yeast Anticancer Drug Screen. Data for the sgs1 mgt1 strain (AID 161).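 Note: 0% = growth of cultures given vehicle only.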 Conditions: S. cerevisiae sgs1 mgt1 strain, at 50.0 µM, hits give high values. In outline:
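This yeast growth screen uses a strain with defined DNA-repair lesions; compound-treated growth is compared with vehicle-treated growth.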

Assay [4] in a line: NCI Yeast Anticancer Drug Screen. Data for the cln2 rad14 strain (AID 165).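 Note: 0% = growth equal to vehicle treated cultures.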 Conditions: S. cerevisiae cln2 rad14 strain, at 50.0 µM, hits give high values. In a few lines:
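Growth inhibition, relative to vehicle-treated controls, is the read-out. The test organism is a yeast strain with defined genetic alterations, cln2 rad14.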

The nature of assay [5]: NCI Yeast Anticancer Drug Screen. Data for the bub3 strain (AID 167). The settings on record: S. cerevisiae bub3 mutant strain, at 50.0 µM, hits give high values. In outline: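 Screening used yeast with an engineered genetic alteration affecting cell cycle control. Compound-exposed cultures were compared with vehicle cultures, and reduced growth was taken as inhibition.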

Assay [6] in a line: NCI Yeast Anticancer Drug Screen. Data for the mlh1 rad18 strain (AID 175). Conditions: S. cerevisiae mlh1 rad18 strain growth inhibition; at 50.0 µM; hits give high values. In a few lines:
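Cells of a genetically altered yeast strain, deficient in DNA damage repair, were treated with compound. Their growth was then compared with that of vehicle-treated cultures to give inhibition.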

This is part of a sample that, as a whole, favours compounds with a hit. Of some 79,000 tested, about 15% had one in any assay. Values without a mark were called inactive. Calls of active or inactive are those of the source. Cut-off read from the data, not from the text of the source: active = growth inhibition above about 70%; inactive = the rest. Where a SMILES comes first, the peptide text is derived from it.

This note sets out measurements from PubChem BioAssay (NCI).

`C(=N\N1CCN(/N=C/c2ccc3ccccc3n2)CC1)/c1ccc2ccccc2n1`: the growth inhibition in assay [1] was 38.1%; in assay [2] it was 13.1%; in assay [3], 11.9%; in assay [4], 26.5%; in assay [5] it was 1.5%; in assay [6], 32.4%.

Turning to `Cc1ccc([N+](=O)[O-])c(N)n1`, the growth inhibition is 3.25% in assay [1]; -5.65% in assay [2]; -2.45% in assay [3]; 2.3% in assay [4]; 3.8% in assay [5]; 1.3% in assay [6].

Take `Cc1cc2[nH]c(=O)n(C3OC(CO)C(O)C3O)c2cc1C` (stereo unspecified): the growth inhibition in assay [1] is -15.2%; in assay [2] it was 19.1%; in assay [3] it was 2.4%; in assay [4], -33.2%; in assay [5], -7.6%; in assay [6] it was -4.4%.

In the case of `CCCc1c(OC)c(=O)c2c(OC)cc(OC)c3c4c(OC)cc(OC)c5c(=O)c(OC)c(CCC)c(c1c23)c54`, the growth inhibition in assay [1] is 88.3% (active); in assay [2], 92% (active); in assay [3], 86.4% (active); in assay [4] it was 88.5% (active); in assay [5] it was 83% (active); in assay [6], 92.6% (active).

In the case of `CC(Nc1ccc(Cl)c(Cl)c1)C1CCOC1=O` (stereo unspecified), the growth inhibition is 85.5% (active) in assay [1]; 97% (active) in assay [2]; 94.8% (active) in assay [3]; 80% (active) in assay [4]; 94.8% (active) in assay [5]; 95.5% (active) in assay [6].

As to `NC12CC3CC(C1)CC(Cl)(C3)C2`, the growth inhibition in assay [1] was -12.6%; in assay [2], -26.9%; in assay [3] it was -32.4%; in assay [4], -3.5%; in assay [5], -35.9%; in assay [6] it was 4.1%.

For the molecule `N#Cc1ccccc1NC(=O)C(=O)C1NC(=S)NC1=O` (stereo unspecified), the growth inhibition is 15.4% in assay [1]; -1.75% in assay [2]; 26% in assay [3]; 13.6% in assay [4]; -3.2% in assay [5]; 18.1% in assay [6].

As for `CCOC(=O)C1=C(C)C/C(=N/NC(N)=O)CC1`, the growth inhibition in assay [1] was 6.35%; in assay [2], -17.9%; in assay [3], -0.95%; in assay [4], 0.05%; in assay [5] it was -0.95%; in assay [6] it was -7.85%.

As for `CCOC(=O)CNC(=O)C(Cc1ccccc1)NC(=O)C(N)CC(=O)O` (stereo not drawn) (H-Asp-Phe-Gly-OEt; configuration not given here), the growth inhibition in assay [1] was -18.6%; in assay [2] it was -42.4%; in assay [3], -12.1%; in assay [4], -19.9%; in assay [5], -13.4%; in assay [6], -25%.

In the case of `O=S(=O)(CC(Br)c1ccccc1)c1ccccc1` (stereo unspecified), the growth inhibition in assay [1] was 44.7%; in assay [2] it was 6.15%; in assay [3] it was 5.05%; in assay [4], -4.3%; in assay [5], 60.5%; in assay [6] it was 45%.

For the molecule `CCOC(=O)C(C#N)(CCC#N)CCC#N`, the growth inhibition in assay [1] is 26.3%; in assay [2] it was 6.8%; in assay [3] it was 9.05%; in assay [4], -3.45%; in assay [5] it was 9.4%; in assay [6], 12.6%.

For `CCCCCCNC(=O)/C(=C\c1ccc(Cl)cc1Cl)NC(=O)c1ccccc1`, the growth inhibition in assay [1] is -3.7%; in assay [2], -17.8%; in assay [3], -9.75%; in assay [4] it was 33.1%; in assay [5], -16.5%; in assay [6] it was -9.6%.

With `CC12CCC3c4ccc(Cc5ccc([N+](=O)[O-])cc5)cc4CCC3C1CCC2=O` (stereo unspecified), the growth inhibition in assay [1] is 32.6%; in assay [2], 9.2%; in assay [3], 10.8%; in assay [4], 19.7%; in assay [5], 1.05%; in assay [6], 25.6%.

Consider `Cc1cc(=O)c2c(C)nn(-c3ccccc3)c2[nH]1`, for which the growth inhibition was -16.3% in assay [1]; -36.2% in assay [2]; 10.3% in assay [3]; -9.15% in assay [4]; 2.4% in assay [5]; -1.85% in assay [6].

On to `c1ccc2c(-c3c[nH]c4ccccc34)c[nH]c2c1`, for which the growth inhibition in assay [1] was 16.8%; in assay [2], -1.5%; in assay [3], -3.05%; in assay [4], -27.2%; in assay [5] it was -8.75%; in assay [6] it was 15.3%.

For `CN(C)CCNc1ccc(CO)c2sc3ccc(O)cc3c(=O)c12`, the growth inhibition in assay [1] was 11.4%; in assay [2], -3.65%; in assay [3] it was 12.1%; in assay [4] it was -32%; in assay [5], 12.2%; in assay [6] it was -9.25%.

On to `Oc1ccc(O)c(CCCc2cc(O)ccc2O)c1`, for which the growth inhibition in assay [1] was 13.3%; in assay [2] it was 7.8%; in assay [3], -2.25%; in assay [4], 0.5%; in assay [5], 6.95%; in assay [6], 49.5%.

With `CC(=O)N(C)c1cccc2ccccc12`, the growth inhibition was 17.9% in assay [1]; -1.35% in assay [2]; 9.85% in assay [3]; -4.65% in assay [4]; 6.75% in assay [5]; 5.2% in assay [6].

As to `O=C1OCC/C1=C1/Nc2ccccc2NC1=O`, the growth inhibition in assay [1] was -13.1%; in assay [2], -24%; in assay [3], -8.1%; in assay [4] it was -22.2%; in assay [5], -16.4%; in assay [6], -13.8%.

Consider `Cc1cccc(C)c1Nc1nc(C)c(C(=O)CC(=O)C(=O)Nc2c(C(C)C)cccc2C(C)C)s1`, for which the growth inhibition in assay [1] is 18.3%; in assay [2], -6.35%; in assay [3], 46.3%; in assay [4] it was -15.7%; in assay [5], -3.55%; in assay [6] it was 19.6%.

For the molecule `COC(=O)Nc1cccc(OC(=O)Nc2cccc(Cl)c2)c1`, the growth inhibition is 10.3% in assay [1]; 25.2% in assay [2]; 26.6% in assay [3]; -2.85% in assay [4]; 31.4% in assay [5]; 1.4% in assay [6].
